Data reported in publication PMC7862700, “An all-to-all approach to the identification of sequence-specific readers for epigenetic DNA modifications on cytosine”.

Columns and labels:
Experiment in all cases: DAPPL (digital affinity profiling via proximity ligation, sequencing); 10 mM Tris-HCl pH 7.5, 50 mM NaCl, 1 mM DTT, 4% glycerol, room temperature, 30 min; GST-TFs on glutathione beads, 16-mer random dsDNA library, 0.1% formaldehyde crosslink after washing; high values mean tight binding
FLI1 = target: T1, FLI1 (Homo sapiens, UniProt Q01543 1-452); settings: protein: recombinant; tags: N-terminal GST; dsDNA, one strand shown
T1 sequence: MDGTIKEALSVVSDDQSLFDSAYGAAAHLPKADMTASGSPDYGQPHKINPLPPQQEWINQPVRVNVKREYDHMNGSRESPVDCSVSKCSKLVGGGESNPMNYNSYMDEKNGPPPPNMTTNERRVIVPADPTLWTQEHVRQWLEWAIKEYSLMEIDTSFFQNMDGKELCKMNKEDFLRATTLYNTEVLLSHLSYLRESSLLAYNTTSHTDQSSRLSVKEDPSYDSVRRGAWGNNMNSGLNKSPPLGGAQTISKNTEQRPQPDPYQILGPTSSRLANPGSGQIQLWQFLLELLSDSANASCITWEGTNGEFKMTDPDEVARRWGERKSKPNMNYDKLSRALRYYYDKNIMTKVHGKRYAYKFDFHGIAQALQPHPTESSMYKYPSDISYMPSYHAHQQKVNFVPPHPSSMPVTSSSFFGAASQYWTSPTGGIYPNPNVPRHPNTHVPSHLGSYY
Method in brief: (§1)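 Yeast served to express human transcription factors as GST fusions, which were then captured on glutathione beads and labelled with DNA barcodes. Pooled with a tag-only sample, they were incubated with 200 nmole of a 16-mer random double-stranded DNA library for 30 min at room temperature in Tris/NaCl/DTT/glycerol buffer, washed, crosslinked with 0.1% formaldehyde, ligated by proximity, amplified by PCR and sequenced. Dividing each hexamer's read frequency for a factor by its frequency for the tag-only sample gives the binding signal.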

ELK1 = target: T2, ELK1 (Homo sapiens, UniProt P19419 1-428); settings: protein: recombinant; tags: N-terminal GST; dsDNA, one strand shown
T2 sequence: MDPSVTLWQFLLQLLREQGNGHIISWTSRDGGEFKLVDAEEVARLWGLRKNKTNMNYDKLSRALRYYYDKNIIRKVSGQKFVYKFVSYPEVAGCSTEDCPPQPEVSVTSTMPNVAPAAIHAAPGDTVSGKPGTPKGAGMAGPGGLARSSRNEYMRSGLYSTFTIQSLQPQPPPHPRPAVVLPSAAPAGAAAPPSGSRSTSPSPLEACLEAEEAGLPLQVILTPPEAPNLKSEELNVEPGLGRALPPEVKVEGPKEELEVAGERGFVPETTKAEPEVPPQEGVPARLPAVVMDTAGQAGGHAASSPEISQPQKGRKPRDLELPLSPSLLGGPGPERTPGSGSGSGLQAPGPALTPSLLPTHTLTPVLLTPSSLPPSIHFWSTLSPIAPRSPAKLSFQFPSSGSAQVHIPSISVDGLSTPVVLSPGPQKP
Method in brief: as §1

GABPA = target: T3, GABPA (Homo sapiens, UniProt Q06546 1-454); settings: protein: recombinant; tags: N-terminal GST; dsDNA, one strand shown
T3 sequence: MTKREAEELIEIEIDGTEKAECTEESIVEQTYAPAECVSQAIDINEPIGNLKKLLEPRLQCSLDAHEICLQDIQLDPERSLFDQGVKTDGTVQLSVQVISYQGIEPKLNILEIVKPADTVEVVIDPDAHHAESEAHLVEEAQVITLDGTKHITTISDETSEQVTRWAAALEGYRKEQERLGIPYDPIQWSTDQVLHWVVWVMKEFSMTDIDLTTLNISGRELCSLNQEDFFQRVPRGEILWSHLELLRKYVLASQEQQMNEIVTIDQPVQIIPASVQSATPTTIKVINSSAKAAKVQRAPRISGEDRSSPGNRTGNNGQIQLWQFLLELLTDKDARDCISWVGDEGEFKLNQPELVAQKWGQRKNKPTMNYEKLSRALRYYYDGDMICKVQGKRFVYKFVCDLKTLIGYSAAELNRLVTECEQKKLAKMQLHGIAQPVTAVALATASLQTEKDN
Method in brief: as §1

ERG = target: T4, ERG (Homo sapiens, UniProt P11308 1-479); settings: protein: recombinant; tags: N-terminal GST; dsDNA, one strand shown
T4 sequence: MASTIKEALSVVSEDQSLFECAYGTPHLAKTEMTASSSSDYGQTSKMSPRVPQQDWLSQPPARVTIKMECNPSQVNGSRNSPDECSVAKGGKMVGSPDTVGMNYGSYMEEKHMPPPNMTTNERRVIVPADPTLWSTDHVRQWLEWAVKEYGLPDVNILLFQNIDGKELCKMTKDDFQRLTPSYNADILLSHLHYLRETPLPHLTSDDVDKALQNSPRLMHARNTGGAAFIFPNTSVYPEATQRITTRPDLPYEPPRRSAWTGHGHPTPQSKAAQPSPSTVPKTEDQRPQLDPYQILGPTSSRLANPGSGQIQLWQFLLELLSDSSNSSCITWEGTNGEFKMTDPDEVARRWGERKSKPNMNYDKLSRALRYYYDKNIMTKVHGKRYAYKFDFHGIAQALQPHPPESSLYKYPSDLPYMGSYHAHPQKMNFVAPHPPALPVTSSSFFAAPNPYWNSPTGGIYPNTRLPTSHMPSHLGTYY
Method in brief: as §1

ELF1 = ELF1 (Homo sapiens, UniProt P32519 1-619); settings: protein: recombinant; tags: N-terminal GST; dsDNA, one strand shown
Method in brief: as §1

EHF = target: T5, EHF (Homo sapiens, UniProt Q9NZC4 1-300); settings: protein: recombinant; tags: N-terminal GST; dsDNA, one strand shown
T5 sequence: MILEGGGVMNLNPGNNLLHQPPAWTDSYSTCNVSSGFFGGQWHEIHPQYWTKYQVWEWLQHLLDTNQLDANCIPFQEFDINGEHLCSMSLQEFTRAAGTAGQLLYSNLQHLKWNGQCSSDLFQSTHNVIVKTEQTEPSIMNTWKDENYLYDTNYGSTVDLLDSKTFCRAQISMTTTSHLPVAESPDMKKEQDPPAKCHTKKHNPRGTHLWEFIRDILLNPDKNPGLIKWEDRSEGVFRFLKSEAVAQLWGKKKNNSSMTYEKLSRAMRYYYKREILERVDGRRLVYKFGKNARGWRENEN
Method in brief: as §1

SPI1 = SPI1 (Homo sapiens, UniProt P17947 1-270); settings: protein: recombinant; tags: N-terminal GST; dsDNA, one strand shown
Method in brief: as §1

SPIB = SPIB (Homo sapiens, UniProt Q01892 1-262); settings: protein: recombinant; tags: N-terminal GST; dsDNA, one strand shown
Method in brief: as §1

ELK3 = target: T6, ELK3 (Homo sapiens, UniProt P41970 1-407); settings: protein: recombinant; tags: N-terminal GST; dsDNA, one strand shown
T6 sequence: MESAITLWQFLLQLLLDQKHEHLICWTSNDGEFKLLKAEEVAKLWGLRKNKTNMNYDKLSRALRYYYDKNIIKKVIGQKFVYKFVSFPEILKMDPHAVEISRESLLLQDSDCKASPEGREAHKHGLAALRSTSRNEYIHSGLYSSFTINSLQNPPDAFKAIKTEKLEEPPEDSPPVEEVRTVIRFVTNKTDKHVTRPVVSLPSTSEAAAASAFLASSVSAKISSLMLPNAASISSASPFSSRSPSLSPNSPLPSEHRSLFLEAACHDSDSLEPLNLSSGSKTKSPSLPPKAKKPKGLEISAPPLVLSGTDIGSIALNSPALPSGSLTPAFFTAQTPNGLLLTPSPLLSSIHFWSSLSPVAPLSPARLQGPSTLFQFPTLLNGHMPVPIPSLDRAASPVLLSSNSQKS
Method in brief: as §1

FEV = target: T7, FEV (Homo sapiens, UniProt Q99581 1-238); settings: protein: recombinant; tags: N-terminal GST; dsDNA, one strand shown
T7 sequence: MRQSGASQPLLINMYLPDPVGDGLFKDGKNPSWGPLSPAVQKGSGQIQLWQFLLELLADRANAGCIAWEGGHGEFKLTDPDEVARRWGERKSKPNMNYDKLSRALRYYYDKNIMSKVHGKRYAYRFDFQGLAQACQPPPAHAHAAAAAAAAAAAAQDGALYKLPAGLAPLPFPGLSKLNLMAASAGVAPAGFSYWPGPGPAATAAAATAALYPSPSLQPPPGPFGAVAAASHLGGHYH
Method in brief: as §1

ETV5 = ETV5 (Homo sapiens, UniProt P41161 1-510); settings: protein: recombinant; tags: N-terminal GST; dsDNA, one strand shown
Method in brief: as §1

HSF1 = HSF1 (Homo sapiens, UniProt Q00613 1-529); settings: protein: recombinant; tags: N-terminal GST; chain copies: 3; dsDNA, one strand shown
Method in brief: as §1

SPIC = target: T8, SPIC (Homo sapiens, UniProt Q8N5J4 1-248); settings: protein: recombinant; tags: N-terminal GST; dsDNA, one strand shown
T8 sequence: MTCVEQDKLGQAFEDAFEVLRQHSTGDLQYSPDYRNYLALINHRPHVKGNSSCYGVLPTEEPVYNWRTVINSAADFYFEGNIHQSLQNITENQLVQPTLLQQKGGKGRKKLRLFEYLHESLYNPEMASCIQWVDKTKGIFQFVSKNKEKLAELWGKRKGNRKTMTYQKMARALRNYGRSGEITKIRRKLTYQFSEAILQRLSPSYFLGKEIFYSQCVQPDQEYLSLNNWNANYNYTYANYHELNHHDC
Method in brief: as §1

ELF4 = ELF4 (Homo sapiens, UniProt Q99607 1-663); settings: protein: recombinant; tags: N-terminal GST; dsDNA, one strand shown
Method in brief: as §1

ELK4 = target: T9, ELK4 (Homo sapiens, UniProt P28324-2 1-405); settings: protein: recombinant; tags: N-terminal GST; dsDNA, one strand shown
T9 sequence: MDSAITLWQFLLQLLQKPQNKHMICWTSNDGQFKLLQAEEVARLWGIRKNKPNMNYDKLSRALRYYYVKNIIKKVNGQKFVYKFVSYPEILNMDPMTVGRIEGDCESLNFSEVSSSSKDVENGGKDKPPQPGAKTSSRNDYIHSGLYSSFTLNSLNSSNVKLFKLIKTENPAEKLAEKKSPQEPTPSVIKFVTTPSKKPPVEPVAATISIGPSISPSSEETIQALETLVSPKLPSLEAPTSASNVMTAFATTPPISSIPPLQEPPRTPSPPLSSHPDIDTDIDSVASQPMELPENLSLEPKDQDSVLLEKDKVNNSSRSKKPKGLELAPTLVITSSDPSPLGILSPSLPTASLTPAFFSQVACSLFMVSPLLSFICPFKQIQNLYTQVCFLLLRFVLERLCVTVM
Method in brief: as §1

ETV2 = target: T10, ETV2 (Homo sapiens, UniProt O00321 1-342); settings: protein: recombinant; tags: N-terminal GST; dsDNA, one strand shown
T10 sequence: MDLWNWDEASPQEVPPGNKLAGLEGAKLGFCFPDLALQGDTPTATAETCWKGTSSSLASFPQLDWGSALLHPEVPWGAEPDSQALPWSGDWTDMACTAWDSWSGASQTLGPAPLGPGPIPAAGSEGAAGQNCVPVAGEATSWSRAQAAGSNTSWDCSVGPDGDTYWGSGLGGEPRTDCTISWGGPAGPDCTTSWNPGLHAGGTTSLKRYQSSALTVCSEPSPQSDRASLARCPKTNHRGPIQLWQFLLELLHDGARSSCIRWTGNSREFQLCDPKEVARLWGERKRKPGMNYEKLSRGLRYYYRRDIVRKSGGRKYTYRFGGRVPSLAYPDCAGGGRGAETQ
Method in brief: as §1

ELF3 = target: T11, ELF3 (Homo sapiens, UniProt P78545 1-371); settings: protein: recombinant; tags: N-terminal GST; dsDNA, one strand shown
T11 sequence: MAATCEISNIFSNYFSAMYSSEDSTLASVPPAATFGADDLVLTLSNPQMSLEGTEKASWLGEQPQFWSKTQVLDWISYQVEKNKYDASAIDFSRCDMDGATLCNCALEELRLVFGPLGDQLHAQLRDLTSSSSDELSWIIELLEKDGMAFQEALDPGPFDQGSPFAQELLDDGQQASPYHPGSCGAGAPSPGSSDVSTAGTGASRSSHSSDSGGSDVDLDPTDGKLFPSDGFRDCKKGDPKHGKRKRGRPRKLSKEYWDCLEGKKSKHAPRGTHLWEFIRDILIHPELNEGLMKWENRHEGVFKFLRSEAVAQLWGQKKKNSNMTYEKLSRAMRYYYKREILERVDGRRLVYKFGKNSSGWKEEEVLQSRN
Method in brief: as §1

CRX = CRX (Homo sapiens, UniProt O43186 1-299); settings: protein: recombinant; tags: N-terminal GST; dsDNA, one strand shown
Method in brief: as §1

ETV1 = ETV1 (Homo sapiens, UniProt P50549 1-477); settings: protein: recombinant; tags: N-terminal GST; dsDNA, one strand shown
Method in brief: as §1

ELF4, sequence (Q99607 whole entry): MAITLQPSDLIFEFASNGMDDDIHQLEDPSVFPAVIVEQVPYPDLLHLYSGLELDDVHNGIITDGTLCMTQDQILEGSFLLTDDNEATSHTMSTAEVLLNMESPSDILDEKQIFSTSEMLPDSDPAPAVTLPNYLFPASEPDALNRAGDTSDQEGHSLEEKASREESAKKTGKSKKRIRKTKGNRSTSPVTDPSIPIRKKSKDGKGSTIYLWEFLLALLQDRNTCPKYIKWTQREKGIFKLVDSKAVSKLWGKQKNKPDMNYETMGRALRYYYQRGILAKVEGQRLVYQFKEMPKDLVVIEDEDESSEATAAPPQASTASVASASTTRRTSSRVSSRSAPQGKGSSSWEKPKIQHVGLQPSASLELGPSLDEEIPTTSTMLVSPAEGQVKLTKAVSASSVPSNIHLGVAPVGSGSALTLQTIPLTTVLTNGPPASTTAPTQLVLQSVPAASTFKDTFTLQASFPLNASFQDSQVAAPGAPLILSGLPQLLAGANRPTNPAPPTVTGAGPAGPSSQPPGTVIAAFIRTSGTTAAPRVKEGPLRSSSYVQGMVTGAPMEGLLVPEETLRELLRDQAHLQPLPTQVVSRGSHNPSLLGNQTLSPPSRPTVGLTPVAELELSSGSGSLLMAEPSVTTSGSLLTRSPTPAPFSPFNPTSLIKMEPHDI
ETV5, sequence (P41161 whole entry): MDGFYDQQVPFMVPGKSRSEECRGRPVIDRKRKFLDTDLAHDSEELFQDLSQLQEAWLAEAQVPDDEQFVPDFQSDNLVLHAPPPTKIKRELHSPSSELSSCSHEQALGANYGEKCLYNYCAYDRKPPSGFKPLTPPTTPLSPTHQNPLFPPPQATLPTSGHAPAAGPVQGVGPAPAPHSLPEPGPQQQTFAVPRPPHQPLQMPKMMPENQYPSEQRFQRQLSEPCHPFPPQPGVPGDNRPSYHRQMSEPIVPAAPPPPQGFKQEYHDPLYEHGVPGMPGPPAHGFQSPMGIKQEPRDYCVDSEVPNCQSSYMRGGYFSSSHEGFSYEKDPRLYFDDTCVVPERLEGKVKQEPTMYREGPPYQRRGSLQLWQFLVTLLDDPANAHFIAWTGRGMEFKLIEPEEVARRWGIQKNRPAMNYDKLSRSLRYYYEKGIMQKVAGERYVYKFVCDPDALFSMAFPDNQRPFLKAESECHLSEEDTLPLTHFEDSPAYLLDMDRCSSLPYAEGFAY
SPIB, sequence (Q01892 whole entry): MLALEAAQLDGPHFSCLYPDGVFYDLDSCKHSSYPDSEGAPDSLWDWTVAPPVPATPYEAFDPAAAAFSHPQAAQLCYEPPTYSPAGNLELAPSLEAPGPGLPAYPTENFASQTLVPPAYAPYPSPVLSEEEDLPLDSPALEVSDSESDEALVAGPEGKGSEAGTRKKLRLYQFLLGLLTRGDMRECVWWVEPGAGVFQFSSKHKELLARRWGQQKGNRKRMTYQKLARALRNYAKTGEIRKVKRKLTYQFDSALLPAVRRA
HSF1, sequence (Q00613 whole entry): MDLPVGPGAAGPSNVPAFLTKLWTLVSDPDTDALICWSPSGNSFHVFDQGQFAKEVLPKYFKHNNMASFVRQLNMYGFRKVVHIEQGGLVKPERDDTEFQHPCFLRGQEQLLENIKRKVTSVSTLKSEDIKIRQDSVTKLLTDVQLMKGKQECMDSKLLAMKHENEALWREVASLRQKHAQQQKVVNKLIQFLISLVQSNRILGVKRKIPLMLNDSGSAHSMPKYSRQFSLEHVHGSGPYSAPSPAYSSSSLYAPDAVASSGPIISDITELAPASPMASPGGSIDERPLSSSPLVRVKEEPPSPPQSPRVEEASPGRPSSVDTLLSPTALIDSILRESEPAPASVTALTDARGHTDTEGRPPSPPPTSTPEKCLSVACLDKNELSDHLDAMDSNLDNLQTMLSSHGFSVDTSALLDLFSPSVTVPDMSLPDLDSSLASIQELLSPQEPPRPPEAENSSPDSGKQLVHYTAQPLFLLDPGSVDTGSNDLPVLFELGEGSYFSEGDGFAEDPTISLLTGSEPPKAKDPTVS
CRX, sequence (O43186 whole entry): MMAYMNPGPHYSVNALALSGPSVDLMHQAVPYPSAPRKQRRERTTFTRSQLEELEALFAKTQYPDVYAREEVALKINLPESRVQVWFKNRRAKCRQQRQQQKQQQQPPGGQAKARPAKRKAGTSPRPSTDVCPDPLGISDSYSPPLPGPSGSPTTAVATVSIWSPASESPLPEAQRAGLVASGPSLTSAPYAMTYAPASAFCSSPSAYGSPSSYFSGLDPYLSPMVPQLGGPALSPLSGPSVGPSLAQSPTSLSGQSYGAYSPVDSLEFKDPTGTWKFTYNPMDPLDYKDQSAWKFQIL
ELF1, sequence (P32519 whole entry): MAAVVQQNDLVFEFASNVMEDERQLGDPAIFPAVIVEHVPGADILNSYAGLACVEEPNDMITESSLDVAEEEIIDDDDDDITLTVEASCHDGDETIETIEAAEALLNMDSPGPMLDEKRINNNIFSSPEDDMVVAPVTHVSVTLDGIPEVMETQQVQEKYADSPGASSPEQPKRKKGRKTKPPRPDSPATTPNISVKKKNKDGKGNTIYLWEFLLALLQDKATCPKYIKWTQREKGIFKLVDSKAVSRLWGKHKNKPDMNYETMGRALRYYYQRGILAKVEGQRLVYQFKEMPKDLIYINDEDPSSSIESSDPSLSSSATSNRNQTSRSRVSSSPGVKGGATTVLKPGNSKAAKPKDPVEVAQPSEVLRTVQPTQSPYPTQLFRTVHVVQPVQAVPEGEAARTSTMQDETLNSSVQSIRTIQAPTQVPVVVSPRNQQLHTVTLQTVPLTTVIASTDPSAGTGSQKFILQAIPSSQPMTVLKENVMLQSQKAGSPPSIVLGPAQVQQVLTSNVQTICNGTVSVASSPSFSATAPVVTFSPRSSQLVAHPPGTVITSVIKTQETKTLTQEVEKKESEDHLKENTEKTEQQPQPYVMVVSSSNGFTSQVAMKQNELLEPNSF
ETV1, sequence (P50549 whole entry): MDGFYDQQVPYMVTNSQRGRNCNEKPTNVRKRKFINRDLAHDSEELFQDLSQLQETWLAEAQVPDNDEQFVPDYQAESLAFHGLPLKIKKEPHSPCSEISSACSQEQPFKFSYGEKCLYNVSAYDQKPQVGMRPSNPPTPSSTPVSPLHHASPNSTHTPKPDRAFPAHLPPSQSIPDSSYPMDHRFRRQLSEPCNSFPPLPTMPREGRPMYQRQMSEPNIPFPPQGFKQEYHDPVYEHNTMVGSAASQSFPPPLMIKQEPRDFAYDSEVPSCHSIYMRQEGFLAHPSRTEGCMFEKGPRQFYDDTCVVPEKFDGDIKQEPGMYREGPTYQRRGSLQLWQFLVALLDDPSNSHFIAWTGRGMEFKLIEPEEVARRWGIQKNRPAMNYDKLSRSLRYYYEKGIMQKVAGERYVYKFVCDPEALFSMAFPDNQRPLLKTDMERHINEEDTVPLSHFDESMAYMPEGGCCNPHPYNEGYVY

## TATACA
FLI1
  binding signal: 1.32 fold enrichment (6-mer frequency, TF over GST control)
ELK1
  binding signal: 1.29 fold enrichment (6-mer frequency, TF over GST control)
GABPA
  binding signal: 1.42 fold enrichment (6-mer frequency, TF over GST control)
ERG
  binding signal: 1.39 fold enrichment (6-mer frequency, TF over GST control)
ELF1
  binding signal: 1.27 fold enrichment (6-mer frequency, TF over GST control)
EHF
  binding signal: 1.35 fold enrichment (6-mer frequency, TF over GST control)
SPI1
  binding signal: 1.32 fold enrichment (6-mer frequency, TF over GST control)
SPIB
  binding signal: 1.22 fold enrichment (6-mer frequency, TF over GST control)
ELK3
  binding signal: 1.47 fold enrichment (6-mer frequency, TF over GST control)
FEV
  binding signal: 1.29 fold enrichment (6-mer frequency, TF over GST control)
ETV5
  binding signal: 1.35 fold enrichment (6-mer frequency, TF over GST control)
HSF1
  binding signal: 1.27 fold enrichment (6-mer frequency, TF over GST control)
SPIC
  binding signal: 1.28 fold enrichment (6-mer frequency, TF over GST control)
ELF4
  binding signal: 1.37 fold enrichment (6-mer frequency, TF over GST control)
ELK4
  binding signal: 1.28 fold enrichment (6-mer frequency, TF over GST control)
ETV2
  binding signal: 1.28 fold enrichment (6-mer frequency, TF over GST control)
ELF3
  binding signal: 1.43 fold enrichment (6-mer frequency, TF over GST control)
CRX
  binding signal: 1.36 fold enrichment (6-mer frequency, TF over GST control)
ETV1
  binding signal: 1.43 fold enrichment (6-mer frequency, TF over GST control)
